Inconclusive results are not listed. Active and inactive are the calls of the source. The calls were made as follows: active = hit-call score of the fitted dose curve at least 0.9, where 1 is the maximum; inconclusive = response in the unintended direction; inactive = score below 0.9.
The compounds below were run against rat Gamma-Aminobutyric Acid Type A Receptor BDZ, alpha 6 site (GABARa6), Gabra6 (gene 29708) (UniProt P30191) (assay: NVS_LGIC_rGABARa6: NovaScreen (NVS) Ligand-Gated Ion Channel Assay for rat Gamma-Aminobutyric Acid Type A Receptor BDZ, alpha 6 site (GABARa6) (AID 2283339)).
Method: NVS_LGIC_rGABARa6 is a biochemical, single-readout assay that uses extracted gene-proteins from Rat cerebellar membranes in a tissue-based cell-free assay. Measurements were taken 1 hour after chemical dosing in a 48-well plate.NVS_LGIC_rGABARa6 is one of one assay component(s) measured or calculated from the NVS_LGIC_rGABARa6 assay. It is designed to make measurements of radioligand binding, a form of binding reporter, as detected with scintillation counting signals by Filter-based radiodetection technology.Data from the assay component NVS_LGIC_rGABARa6 was analyzed into 1 assay endpoint. This assay endpoint, NVS_LGIC_rGABARa6, was analyzed in the positive analysis fitting direction relative to DMSO as the negative control and baseline of activity. Using a type of binding reporter, loss-of-signal activity can be used to understand changes in the binding as they relate to the gene Gabra6. Furthermore, this assay endpoint can be referred to as a primary readout, because the performed assay has only produced 1 assay endpoint. To generalize the intended target to other relatable targets, this assay endpoint is annotated to the ion channel intended target family, where the subfamily is ligand-gated ion channel.
Binding assays used specific radioligands (tritiated, iodinated) with non-radioactive competitive displacement ligands in agonist or antagonist protocols (as indicated) and various reference compounds and inhibitors to titrate specific binding to receptors and transporters. Most enzyme assays (CYPs, kinases, phosphatases, proteases, HDACs) used recombinant protein and specific substrates (fluorescence mostly, some colorimetric and radioactive) and inhibitors, followed by a biochemical separation of substrate and product. All assays for the biochemical HTS were initially run in duplicate at a single concentration (10 uM for CYP450 assays and 25 uM for all others). Assay-chemical combinations meeting a pre-defined threshold (e.g., 30% inhibition and other criteria defined below) were then run in singleton concentration-response format with maximum concentration of 20 uM for CYPs and 50 uM for all others. Each assay was run with positive and negative controls, and concurrent controls on every plate. The follow-up (secondary) screen tested active chemical-pairs in concentration series, as well as a few additional assays not tested in the primary screen, some selected negative inactives, and several cases re-run in the concentration series for confirmatory purposes.

Sequence of rat Gamma-Aminobutyric Acid Type A Receptor BDZ, alpha 6 site (GABARa6), Gabra6 (gene 29708) (P30191 whole entry, looked up): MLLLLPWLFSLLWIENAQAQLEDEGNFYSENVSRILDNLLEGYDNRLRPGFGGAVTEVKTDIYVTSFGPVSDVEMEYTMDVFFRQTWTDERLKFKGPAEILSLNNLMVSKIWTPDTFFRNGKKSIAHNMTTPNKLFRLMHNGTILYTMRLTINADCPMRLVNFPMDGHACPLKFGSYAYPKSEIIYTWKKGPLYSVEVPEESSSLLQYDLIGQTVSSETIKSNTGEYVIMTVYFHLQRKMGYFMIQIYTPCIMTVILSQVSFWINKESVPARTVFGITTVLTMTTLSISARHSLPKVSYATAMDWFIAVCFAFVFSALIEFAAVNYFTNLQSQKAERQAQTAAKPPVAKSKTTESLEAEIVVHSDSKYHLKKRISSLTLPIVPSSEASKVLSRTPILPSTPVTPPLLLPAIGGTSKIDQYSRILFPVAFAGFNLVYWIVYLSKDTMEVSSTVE

Structure (SMILES) | outcome | AC50
C=COCCCl | inactive | –
Cc1ccc(C(C)C)c(O)c1 | inactive | –
O=c1n(CC2CO2)c(=O)n(CC2CO2)c(=O)n1CC1CO1 (stereo not given) | inactive | –
CCCCCCCCCC(=O)O | inactive | –
NC(=O)N1c2ccccc2C=Cc2ccccc21 | inactive | –
Cc1c(-c2cccnc2)c2ccccc2n1CCCCC(=O)O | inactive | –
CCCC(CCC)C(=O)O | inactive | –
CCn1nc(C)c2c1C(=O)NCC(c1ccc(O)cc1)=N2 | inactive | –
CS(=O)(=O)c1ccc(C2=C(c3ccccc3)C(=O)OC2)cc1 | inactive | –
CCC(C)N(C)C(=O)c1cc2ccccc2c(-c2ccccc2Cl)n1 (stereo not given) | inactive | –
Cc1cccc(C)c1[N+](=O)[O-] | inactive | –
COc1ccc(OC)c(N=Nc2c(O)ccc3ccccc23)c1 | inactive | –
CC[C@H](C)[C@@H](C(=O)O)n1sc2ccccc2c1=O | inactive | –
O=C(OCCOCCOC(=O)c1ccccc1)c1ccccc1 | inactive | –
CCOc1ccc2[nH]cc(C(=O)NCc3ccccc3)c(=O)c2n1 | – | 215 nM (active)
CC=Cc1ccc(OCC)c(O)c1 | inactive | –
C[C@]12CC[C@H](O)C[C@H]1CC[C@@H]1[C@@H]2C[C@@H](O)[C@]2(C)[C@@H](C3=CC(=O)OC3)CC[C@]12O | inactive | –
COC(=O)c1ccccc1S(=O)(=O)NC(=O)Nc1nc(OC(F)F)cc(OC(F)F)n1 | inactive | –
CC(C)(C)CC(C)(C)c1ccc(O)c(-n2nc3ccccc3n2)c1 | inactive | –
C[Si]1(C)O[Si](C)(C)O[Si](C)(C)O[Si](C)(C)O1 | inactive | –
